Six1-Eya2 blk = Six1/Eya2 interaction inhibition; Q15475+O00167; AlphaScreen GST-Six1/His-Eya2 binding, biochemical; stronger effect = lower value; activity change, % (test concentration not listed); 360,000 tested, 0.56% active; AID 651725; in the data active = activity change below about -65%; inconclusive = mostly about -30% to -63%; note: % is set by controls: 0 for no effect and ±100 for the full control effect
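Compounds are tested against tagged Six1 and Eya2 proteins bridged by glutathione donor and nickel acceptor beads; after a one-hour incubation at 37 °C without light, AlphaScreen emission is recorded.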
HP1b binding inh = blocks HP1-beta chromodomain binding to methylated histone tails. P83916. AlphaScreen HP1-beta / biotin-H3K9me3 peptide binding. Potency, µM (series often up to 114 µM), for the others: at the top dose activity change, negative = inhibition, hits mostly inhibitors. 390,000 tested, 0.56% active; note: potency is the fitted concentration of half-maximal effect; nearly all actives have a fitted effect of over 70% in size
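Compound inhibition of the preformed complex between 50 nM HP1-beta and 50 nM biotinylated H3K9me3 peptide was read by AlphaScreen. Buffer was PBS pH 7.4 with 0.01% Tween-20. Incubations ran 30 min at room temperature, with 10 ug/mL donor/acceptor beads.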
JMJD2A Tudor inh = inhibitors of human JMJD2A Tudor domain. O75164. AlphaScreen JMJD2A-Tudor / H3K4me3 peptide binding. Potency, µM (top dose mostly 114 µM), for inactives: at the highest dose activity change, negative = inhibition, most hits filed as inhibitors. 390,000 tested, 4.4% active; note: potency is the fitted concentration of half-maximal effect; % is set by controls: 0 for no effect and ±100 for the full control effect; nearly all actives have a fitted effect of over 50% in size
G9a inh = inhibitors of human histone lysine methyltransferase G9a; 350,000 tested, 8.8% active; Potency, µM (highest dose often 102 µM), without a hit: at the top dose activity, negative = inhibition, hits mostly inhibitors; G9a H3K9 monomethylation, AlphaScreen, 2 h; note: potency is the fitted concentration of half-maximal effect; % is set by controls: 0 for no effect and ±100 for the full control effect; nearly all actives have a fitted effect of over 75% in size
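AlphaScreen detection with an anti-monomethyl H3K9 antibody quantified product after a 2 h room-temperature reaction containing 500 nM biotinylated H3K9 peptide, 20 µM SAM and 20 nM enzyme, which had been preincubated 15 min with compound.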
CtBP-E1A inh = inhibitors of CtBP/E1A interaction | 340,000 tested, 0.49% active | activity change, % (no concentration beside the values) | AlphaScreen GST-E1A/His-CtBP binding, 1536-well; stronger effect = lower value; in the data active = activity change below about -65%; inconclusive = mostly about -30% to -63%; note: % is set by controls: 0 for no effect and ±100 for the full control effect
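Steps: dispense buffer (Tris pH 8.0, NaCl 300 mM, TCEP 1 mM, BSA, Tween 20); add 5X protein mix (GST-E1A, His-CtBP, 125 nM each); pin 23 nL compound; 2 h at 37 °C, dark; add 5X beads (50 ug/mL); 1 h; read.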
BAZ2B block = inhibitors of human BAZ2B bromodomain; AlphaScreen BAZ2B-H3K14Ac peptide displacement; Potency, µM (highest dose often 114 µM), for the others: at the highest dose activity change, negative = inhibition, actives largely listed as inhibitors; 360,000 tested, 4.4% active; note: potency is the fitted concentration of half-maximal effect; % is set by controls: 0 for no effect and ±100 for the full control effect; nearly all actives have a fitted effect of over 60% in size
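BAZ2B (50 nM) with biotin-H3(5-23)K14Ac peptide (50 nM) in PBS pH 7.4, 0.01% Tween-20, preformed 30 min, then compound 30 min at room temperature; top concentration 110uM. AlphaScreen streptavidin donor/nickel chelate acceptor beads (10 ug/mL final), 20 min dark, signal read.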
* hit, by the source's call; [ ] = remark or other dose. In the library only some 10% were active in any assay of this set; here they are far more common. Unless noted, calls come from the whole dose curve; as a rule, active = well fitted inhibition curve with a large enough effect; inconclusive = small, poorly fitted or top-dose-only effect; inactive = no such curve, though single readings can be large or run the other way.

COc1ccccc1CC(=O)Nc1nc(-c2ccc(F)c(F)c2)cs1 was read as Six1-Eya2 blk 6.0, HP1b binding inh 48.0%, JMJD2A Tudor inh 2.7%, G9a inh 13.1%, CtBP-E1A inh -2.5 and BAZ2B block 3.1%.
For O=C(NCc1cc([N+](=O)[O-])ccc1O)c1cccc(NS(=O)(=O)c2ccccc2)c1 the results were Six1-Eya2 blk -82.7*, HP1b binding inh -7.5%, JMJD2A Tudor inh -31.4%, G9a inh -4.9%, CtBP-E1A inh -89.0* and BAZ2B block -10.7%.
`CCOC(=O)N1CCN(C(=O)CN(c2ccccc2F)S(=O)(=O)c2ccc(C)cc2)CC1` gave HP1b binding inh 13.2%, JMJD2A Tudor inh -21.6%, G9a inh -30.0%[59 µM] and BAZ2B block 2.5%.
`COc1ccccc1N1CCN(c2nc3ccc(C)cc3nc2-n2nc(C)cc2C)CC1` gave HP1b binding inh 45.5%, JMJD2A Tudor inh 1.4%, G9a inh 33.7%[59 µM] and BAZ2B block -6.0%.
Screening Nc1cc(C(=O)O)c(N)c2c1C(=O)c1ccccc1C2=O returned Six1-Eya2 blk -80.3*, HP1b binding inh 14.1µM*, JMJD2A Tudor inh inconclusive, G9a inh inconclusive, CtBP-E1A inh -91.7* and BAZ2B block 14.1µM*.
COc1cc(CNC(C)c2ccccc2)cc(Br)c1OCc1ccccc1 (stereo unspecified) was read as Six1-Eya2 blk 16.1, HP1b binding inh 118.8%, JMJD2A Tudor inh 80.0%, G9a inh 20.1%, CtBP-E1A inh 25.2 and BAZ2B block 44.8%.
For CC1Cc2ccccc2N1C(=O)COC(=O)/C=C/c1cccc(F)c1 (stereo unspecified) the results were Six1-Eya2 blk -25.9, HP1b binding inh 44.1%, JMJD2A Tudor inh 4.6%, G9a inh 3.8%[2.33 µM], CtBP-E1A inh -89.8* and BAZ2B block 8.2%.
For COc1ccc(NC2CCCN(C(=O)c3csc(C(C)C)n3)C2)cc1 (stereo unspecified) the results were Six1-Eya2 blk -5.4, HP1b binding inh 46.4%, JMJD2A Tudor inh -18.5%, G9a inh -17.0%, CtBP-E1A inh 0.8 and BAZ2B block -16.1%[57.1 µM].
Screening CSCCC(=O)Nc1nc(-c2ccccn2)cs1 returned Six1-Eya2 blk -71.4*, HP1b binding inh 8.5%, JMJD2A Tudor inh 89.1µM*, G9a inh 8.91µM*, CtBP-E1A inh -3.8 and BAZ2B block 20µM*.
Screening COc1cccc2cc(C(=O)C3=C(O)C(=O)N(CCN4CCOCC4)C3c3ccc(C(C)(C)C)cc3)oc12 (stereo unspecified) returned Six1-Eya2 blk -4.5, HP1b binding inh -10.0%, JMJD2A Tudor inh 56.2µM*, G9a inh 31.6µM* and BAZ2B block -28.8%.
`c1ccc2oc(C3=NNC(=NC4CC4)SC3)cc2c1` gave Six1-Eya2 blk -14.8, HP1b binding inh -12.3%, JMJD2A Tudor inh inconclusive, G9a inh 11.2µM*, CtBP-E1A inh -24.6 and BAZ2B block inconclusive.
Screening CCOC(=O)C(Cc1ccccc1)C(=O)Nc1cccc(C)c1 (stereo unspecified) returned Six1-Eya2 blk 8.1, HP1b binding inh 50.3%, JMJD2A Tudor inh -7.5%, G9a inh -11.8%[59 µM], CtBP-E1A inh 8.2 and BAZ2B block 1.1%.
Screening COc1ccc(O)c(/C=N/Nc2nc(C)cc(-c3ccccc3)n2)c1 returned Six1-Eya2 blk -27.8, HP1b binding inh inconclusive, JMJD2A Tudor inh 35.5µM* and CtBP-E1A inh -16.6.
CCS(=O)(=O)N1Cc2cc(C(=O)N(C)C)nc(-c3cccc(-c4ccc(F)cc4)c3)c2[C@H]1CCO was read as Six1-Eya2 blk -4.6 and CtBP-E1A inh -0.8.
Cc1ccc2cc(C)c3nnc(SCC(=O)c4cccs4)n3c2c1C was read as Six1-Eya2 blk -6.2, HP1b binding inh 37.1%, JMJD2A Tudor inh inconclusive, G9a inh 35.5µM*, CtBP-E1A inh 0.2 and BAZ2B block -9.4%.
`COC(=O)c1ccc(OC)c(Cn2c(=O)n(-c3cccc(Cl)c3)c(=O)c3c2c2cc(C)ccc2n3C)c1` gave HP1b binding inh 20.7%, JMJD2A Tudor inh -11.6%, G9a inh -11.2%[59 µM] and BAZ2B block 1.7%.
`COCCSc1nnc(NC(=O)c2ccc(NC(=O)C(C)C)cc2)s1` gave Six1-Eya2 blk 16.6, HP1b binding inh 28.5%, JMJD2A Tudor inh -8.2%, G9a inh 6.9% and BAZ2B block -1.3%.

Bioassay records from PubChem.
